# Measured values reported in PubChem BioAssay AID1159580 (chemical genetic matrix, 2015).
# Where “and” joins values, the source holds several entries; their conditions need not be identical. Equal values may be shown once. About 2,000 (36%) of roughly 5,500 compounds were called active. Roughly 18% stayed inconclusive and do not appear here. This is one part of the list. A number with no mark means an inactive call. Rule as the data show it: active = normalized growth mostly below about 0.91 (no sharp cut-off); inconclusive = no clear call, values can overlap the other calls; inactive = mostly above about 0.92.
# Assay: chemical genetic growth profiling, strain panel (AID 1159580);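 also: tested at 20 µM; growth read once vehicle control cultures reached saturation at 30 °C; 1 = growth at the plate median or of vehicle wells; lower values mean less growth of the strain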
# Settings: S. cerevisiae deletion strains, growth OD
# [1] = locus YHR030C, strain SLT2, hits give low values
# [2] = locus YHR079C, strain IRE1, hits give low values
# [3] = locus YJL095W, strain BCK1, hits give low values
# [4] = locus YJR066W, strain TOR1, hits give low values
# [5] = locus YLR113W, strain HOG1, hits give low values
# [6] = locus YNL183C, strain NPR1, hits give low values
# [7] = locus YOR231W, strain MKK1, hits give low values
# [8] = locus YPL256C, strain CLN2, hits give low values
smiles,measurement,setting,value
C=C(C)[C@@H]1CC[C@]2(CO)CC[C@]3(C)[C@H](CCC4[C@@]5(C)CC[C@H](O)C(C)(C)C5CC[C@]43C)C12 (some centres not stated),normalized growth,"locus YAL021C, strain ccr4, hits give low values",1.02
same,normalized growth,"locus YAL026C, strain drs2, hits give low values",1.01
same,normalized growth,"locus YAL030W, strain snc1, hits give low values",1.01
same,normalized growth,"locus YBL061C, strain skt5, hits give low values",1.02
same,normalized growth,"locus YBR009C, strain hhf1, hits give low values",1.01
same,normalized growth,"locus YBR021W, strain FUR4, hits give low values",0.984
same,normalized growth,"locus YBR023C, strain chs3, hits give low values",1.01
same,normalized growth,"locus YBR171W, strain sec66, hits give low values",1.02
same,normalized growth,"locus YBR229C, strain ROT2, hits give low values",0.995
same,normalized growth,"locus YBR231C, strain swc5, hits give low values",1.01
same,normalized growth,"locus YBR279W, strain paf1, hits give low values",1.01
same,normalized growth,"locus YCL011C, strain gbp2, hits give low values",1.01
same,normalized growth,"locus YCL016C, strain dcc1, hits give low values",1.01
same,normalized growth,"locus YCL029C, strain bik1, hits give low values",0.979
same,normalized growth,"locus YCL061C, strain MRC1, hits give low values",1.01
same,normalized growth,"locus YCL069W, strain vba3, hits give low values",1.01
same,normalized growth,"locus YCR088W, strain abp1, hits give low values",1.01
same,normalized growth,"locus YDL005C, strain med2, hits give low values",1
same,normalized growth,"locus YDL035C, strain GPR1, hits give low values",1.02
same,normalized growth,"locus YDL040C, strain nat1, hits give low values",1.01
same,normalized growth,"locus YDL074C, strain BRE1, hits give low values",1.01
same,normalized growth,"locus YDL101C, strain DUN1, hits give low values",0.991
same,normalized growth,"locus YDL185W, strain tfp1, hits give low values",0.977
same,normalized growth,"locus YDL192W, strain arf1, hits give low values",0.997
same,normalized growth,"locus YDR001C, strain nth1, hits give low values",1
same,normalized growth,"locus YDR069C, strain doa4, hits give low values",1
same,normalized growth,"locus YDR101C, strain arx1, hits give low values",0.977
same,normalized growth,"locus YDR137W, strain rgp1, hits give low values",1.01
same,normalized growth,"locus YDR159W, strain sac3, hits give low values",1.01
same,normalized growth,"locus YDR162C, strain NBP2, hits give low values",1.02
same,normalized growth,"locus YDR195W, strain ref2",0.972
same,normalized growth,"locus YDR297W, strain sur2, hits give low values",1.01
same,normalized growth,"locus YDR318W, strain mcm21, hits give low values",1.02
same,normalized growth,"locus YDR334W, strain swr1, hits give low values",0.996
same,normalized growth,"locus YDR335W, strain msn5, hits give low values",1
same,normalized growth,"locus YDR388W, hits give low values",1.01
same,normalized growth,"locus YDR392W, strain spt3, hits give low values",0.925
same,normalized growth,"locus YDR502C, strain sam2, hits give low values",0.997
same,normalized growth,"locus YEL003W, strain gim4, hits give low values",1
same,normalized growth,"locus YEL037C, strain rad23, hits give low values",0.977
same,normalized growth,"locus YEL061C, strain CIN8 (second series), hits give low values",1
same,normalized growth,"locus YEL061C, strain CIN8, hits give low values",1.02
same,normalized growth,"locus YER015W, strain faa2, hits give low values",0.996
same,normalized growth,"locus YER016W, strain bim1, hits give low values",1.01
same,normalized growth,"locus YER110C, hits give low values",0.99
same,normalized growth,"locus YER111C, strain swi4, hits give low values",1.01
same,normalized growth,"locus YER155C, strain BEM2 (second series), hits give low values",0.984
same,normalized growth,"locus YER155C, strain BEM2, hits give low values",0.992
same,normalized growth,"locus YER167W, strain BCK2, hits give low values",1
same,normalized growth,"locus YFR010W, strain ubp6, hits give low values",0.999
same,normalized growth,"locus YGL078C, strain dbp3, hits give low values",0.989
same,normalized growth,"locus YGL086W, strain mad1, hits give low values",0.973
same,normalized growth,"locus YGL167C, strain pmr1, hits give low values",1.01
same,normalized growth,"locus YGL173C, strain kem1, hits give low values",1.01
same,normalized growth,"locus YGL227W, strain vid30, hits give low values",1.02
same,normalized growth,"locus YGL240W, strain doc1, hits give low values",1.01
same,normalized growth,"locus YGL248W, strain PDE1, hits give low values",1
same,normalized growth,"locus YGL253W, strain hxk2, hits give low values",1.04
same,normalized growth,"locus YGR135W, strain pre9, hits give low values",1.01
same,normalized growth,"locus YGR252W, strain gcn5, hits give low values",1.05
same,normalized growth,"locus YHR013C, strain ard1, hits give low values",1.03
same,normalized growth,"locus YHR027C, strain rpn1, hits give low values",1
same,normalized growth,[1],0.995 and 0.997
same,normalized growth,"locus YHR079C, strain IRE1 (second series), hits give low values",0.992
same,normalized growth,[2],0.998
same,normalized growth,"locus YHR094C, strain hxt1, hits give low values",1
same,normalized growth,"locus YHR129C, strain ARP1, hits give low values",0.949
same,normalized growth,"locus YHR142W, strain chs7, hits give low values",1.06
same,normalized growth,"locus YHR200W, strain rpn10, hits give low values",0.998
same,normalized growth,"locus YIL066C, strain RNR3, hits give low values",0.993
same,normalized growth,"locus YIL073C, strain SPO22, hits give low values",1.01
same,normalized growth,"locus YIL125W, strain kgd1, hits give low values",0.986
same,normalized growth,"locus YIR030C, strain dcg1, hits give low values",0.989
same,normalized growth,"locus YJL092W, strain hpr5, hits give low values",1.01
same,normalized growth,"locus YJL095W, strain BCK1 (second series), hits give low values",1.01
same,normalized growth,[3],1.02 and 0.982
same,normalized growth,"locus YJL115W, strain asf1, hits give low values",1.01
same,normalized growth,"locus YJL129C, strain trk1, hits give low values",1.03
same,normalized growth,"locus YJL134W, strain LCB3, hits give low values",0.992
same,normalized growth,"locus YJL154C, strain vps35, hits give low values",0.998
same,normalized growth,"locus YJL164C, strain tpk1, hits give low values",1.01
same,normalized growth,"locus YJL166W, strain qcr8, hits give low values",1.01
same,normalized growth,"locus YJL168C, strain set2, hits give low values",0.994
same,normalized growth,"locus YJL187C, strain SWE1 (second series), hits give low values",0.996
same,normalized growth,"locus YJL187C, strain SWE1, hits give low values",1.01
same,normalized growth,"locus YJR043C, strain POL32, hits give low values",0.996
same,normalized growth,[4],0.932
same,normalized growth,"locus YJR075W, strain HOC1, hits give low values",1.01
same,normalized growth,"locus YKL009W, strain mrt4, hits give low values",0.963
same,normalized growth,"locus YKL068W, hits give low values",1.09 [resistant] (active)
same,normalized growth,"locus YKL160W, strain elf1, hits give low values",1.03
same,normalized growth,"locus YKL190W, strain CNB1, hits give low values",1.03
same,normalized growth,"locus YKR001C, strain vps1, hits give low values",0.976
same,normalized growth,"locus YKR026C, strain gcn3, hits give low values",1.01
same,normalized growth,"locus YKR091W, strain srl3, hits give low values",1
same,normalized growth,"locus YLL001W, strain dnm1, hits give low values",1.03
same,normalized growth,"locus YLL026W, hits give low values",1
same,normalized growth,"locus YLL041C, strain sdh2, hits give low values",1
same,normalized growth,"locus YLR027C, strain aat2, hits give low values",1
same,normalized growth,"locus YLR039C, strain RIC1, hits give low values",1.02
same,normalized growth,"locus YLR058C, strain SHM2, hits give low values",1.01
same,normalized growth,"locus YLR102C, strain apc9, hits give low values",0.991
same,normalized growth,[5],0.999
same,normalized growth,"locus YLR221C, strain rsa3, hits give low values",1.03
same,normalized growth,"locus YLR258W, strain gsy2, hits give low values",0.996
same,normalized growth,"locus YLR262C, strain YPT6 (second series), hits give low values",1
same,normalized growth,"locus YLR262C, strain YPT6, hits give low values",1.08
same,normalized growth,"locus YLR268W, strain sec22, hits give low values",0.964
same,normalized growth,"locus YLR320W, strain mms22, hits give low values",1.04
same,normalized growth,"locus YLR330W, strain CHS5, hits give low values",1
same,normalized growth,"locus YLR342W, strain FKS1 (second series), hits give low values",0.998
same,normalized growth,"locus YLR342W, strain FKS1, hits give low values",0.986
same,normalized growth,"locus YLR357W, strain rsc2, hits give low values",1.01
same,normalized growth,"locus YLR370C, strain arc18, hits give low values",1.02
same,normalized growth,"locus YLR371W, strain rom2, hits give low values",0.985
same,normalized growth,"locus YLR384C, strain iki3, hits give low values",1.01
same,normalized growth,"locus YLR418C, strain cdc73, hits give low values",1.01
same,normalized growth,"locus YML016C, strain PPZ1, hits give low values",0.985
same,normalized growth,"locus YML032C, strain rad52, hits give low values",1.02
same,normalized growth,"locus YML120C, strain ndi1, hits give low values",1
same,normalized growth,"locus YML124C, strain tub3, hits give low values",0.994
same,normalized growth,"locus YMR058W, strain fet3, hits give low values",1.02
same,normalized growth,"locus YMR078C, strain ctf18, hits give low values",0.973
same,normalized growth,"locus YMR125W, strain sto1, hits give low values",1.01
same,normalized growth,"locus YMR129W, hits give low values",1
same,normalized growth,"locus YMR205C, strain PFK2, hits give low values",1.03
same,normalized growth,"locus YMR223W, strain ubp8, hits give low values",1
same,normalized growth,"locus YMR231W, strain pep5, hits give low values",1.01
same,normalized growth,"locus YMR307W, strain GAS1, hits give low values",1.09
same,normalized growth,"locus YNL067W, strain RPL9B, hits give low values",1
same,normalized growth,"locus YNL071W, strain lat1, hits give low values",1.01
same,normalized growth,[6],0.939
same,normalized growth,"locus YNL209W, strain ssb2, hits give low values",1.01
same,normalized growth,"locus YNL233W, strain BNI4, hits give low values",0.999
same,normalized growth,"locus YNL248C, strain rpa49, hits give low values",1
same,normalized growth,"locus YNL250W, strain rad50, hits give low values",0.978
same,normalized growth,"locus YNL271C, strain bni1, hits give low values",0.976
same,normalized growth,"locus YNL298W, strain CLA4, hits give low values",1.01
same,normalized growth,"locus YNL307C, strain MCK1, hits give low values",0.988
same,normalized growth,"locus YNL322C, strain KRE1 (second series), hits give low values",1.01
same,normalized growth,"locus YNR049C, strain mso1, hits give low values",1.01
same,normalized growth,"locus YNR052C, strain pop2, hits give low values",0.998
same,normalized growth,"locus YOL012C, strain htz1",0.862
same,normalized growth,"locus YOL147C, strain pex11, hits give low values",0.992
same,normalized growth,"locus YOR001W, strain rrp6, hits give low values",0.98
same,normalized growth,"locus YOR061W, strain CKA2, hits give low values",0.994
same,normalized growth,"locus YOR069W, strain VPS5, hits give low values",0.99
same,normalized growth,"locus YOR070C, strain gyp1, hits give low values",1.01
same,normalized growth,"locus YOR080W, strain dia2, hits give low values",1.01
same,normalized growth,"locus YOR083W, strain WHI5, hits give low values",1.03
same,normalized growth,"locus YOR106W, strain vam3, hits give low values",1.02
same,normalized growth,"locus YOR136W, strain idh2, hits give low values",0.979
same,normalized growth,"locus YOR144C, strain elg1, hits give low values",0.997
same,normalized growth,"locus YOR184W, strain ser1, hits give low values",0.98
same,normalized growth,[7],0.995
same,normalized growth,"locus YOR265W, strain rbl2, hits give low values",1.02
same,normalized growth,"locus YOR270C, strain vph1, hits give low values",1.04
same,normalized growth,"locus YOR290C, strain snf2, hits give low values",1
same,normalized growth,"locus YOR316C, strain cot1, hits give low values",0.999
same,normalized growth,"locus YPL051W, strain arl3, hits give low values",1.02
same,normalized growth,"locus YPL078C, strain atp4, hits give low values",1.01
same,normalized growth,"locus YPL106C, strain sse1, hits give low values",1
same,normalized growth,"locus YPL240C, strain hsp82, hits give low values",1
same,normalized growth,[8],0.972
same,normalized growth,"locus YPR119W, strain clb2, hits give low values",0.993
same,normalized growth,"locus YPR141C, strain kar3, hits give low values",0.984
same,normalized growth,"locus YPR163C, strain tif3, hits give low values",1
same,normalized growth,"locus YPR167C, strain met16, hits give low values",1.01
same,normalized growth,"strain wtn01, hits give low values",0.946
C=C(C)[C@@H]1CC[C@]2(C)CC[C@]3(C)[C@@H](CCC4[C@@]5(C)CC[C@H](O)C(C)(C)C5CC[C@]43C)C12 (some centres not stated),normalized growth,[1],1
same,normalized growth,[2],0.978
same,normalized growth,[3],0.993
same,normalized growth,[4],0.944
same,normalized growth,[5],0.992
same,normalized growth,[6],0.923
same,normalized growth,[7],0.99
same,normalized growth,[8],0.994
